Screening results (PubChem BioAssay)
TrxR1 substrate – qHTS Assay for Substrates of Mammalian Selenoprotein Thioredoxin Reductase 1 (TrxR1): qHTS; Potency, µM (series often up to 114 µM), inactives show at the highest dose activity change, negative = substrate turnover; purified TrxR1 substrate turnover, NADPH consumption readout; Thioredoxin reductase 1, cytoplasmic (Rattus norvegicus), O89049; AID 588456, 2011; 390,000 compounds, 0.01% hits; also: % is scaled to controls: 0 for no effect and ±100 for the full control effect; nearly all actives have a fitted effect of over 50% in size
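Rat TrxR1, dispensed at 90 nM, was prereduced with 400 uM NADPH (final) for 5 min at ~22 deg C, then incubated with compound 15 min before 400 uM selenite. A first-read NADPH fluorescence drop versus no-compound background flagged substrates.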
Vif-A3G inh – qHTS for Inhibitors of Vif-A3G Interactions: qHTS; HeLa A3G-eYFP + Vif (tagged APOBEC3G with the HIV-1 protein that degrades it), YFP fluorescence, overnight; Potency, µM (doses to about 46.1 µM), inactives show at the top dose activity, negative = active, most hits filed as inhibitors; 410,000 compounds, 0.076% hits; also: % is scaled to controls: 0 for no effect and ±100 for the full control effect; nearly all actives have a fitted effect of over 60% in size
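HeLa cells stably expressing Vif and C-terminally eYFP-tagged A3G, seeded overnight at 37 deg C, then exposed to compound by pintool overnight at 37 deg C. Rise in yellow fluorescence (Ex 488/Em 500-530, Acumen) marks blocked Vif-driven A3G degradation.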
Vif-A3F inh – qHTS for Inhibitors of Vif-A3F Interactions: qHTS. HeLa A3F-eYFP + Vif (tagged APOBEC3F with the HIV-1 protein that degrades it), YFP fluorescence increase. Potency, µM (doses to about 46.1 µM), for inactives: at the highest dose activity, negative = active. 390,000 compounds, 0.2% hits. AID 602313, 2012; also: % of control where 0% means no effect; nearly all actives have a fitted effect of over 65% in size
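HeLa cells stably expressing Vif plus C-terminally eYFP-tagged A3F were seeded, incubated overnight at 37 deg C, dosed with compound, incubated overnight again at 37 deg C. Yellow fluorescence (Ex 488/Em 500-530) reported blocked Vif-mediated A3F-eYFP degradation.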
VDR inhibitor – Inhibitors of the vitamin D receptor (VDR): qHTS. Vitamin D3 receptor (Homo sapiens), P11473. VDR-SRC2-3 peptide fluorescence polarization, 2 h. Potency, µM, inactives show max response, negative = inhibition, usual class: inhibitors. 400,000 compounds, 0.93% hits. AID 504847, 2011; also: % is scaled to controls: 0 for no effect and ±100 for the full control effect
Target sequence (P11473 whole entry, looked up): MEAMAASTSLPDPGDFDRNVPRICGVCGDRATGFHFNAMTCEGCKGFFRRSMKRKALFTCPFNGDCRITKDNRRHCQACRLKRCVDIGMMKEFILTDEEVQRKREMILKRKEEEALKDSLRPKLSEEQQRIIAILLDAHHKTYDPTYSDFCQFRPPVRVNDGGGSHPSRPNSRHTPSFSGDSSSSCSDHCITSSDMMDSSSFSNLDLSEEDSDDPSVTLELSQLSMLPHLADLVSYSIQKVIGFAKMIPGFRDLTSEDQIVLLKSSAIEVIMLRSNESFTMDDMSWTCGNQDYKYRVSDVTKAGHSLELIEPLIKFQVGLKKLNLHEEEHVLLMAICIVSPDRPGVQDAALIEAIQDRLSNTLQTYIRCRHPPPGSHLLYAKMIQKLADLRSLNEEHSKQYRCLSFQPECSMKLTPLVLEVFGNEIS
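Compounds are added to VDR with labelled SRC2-3 coactivator peptide and held 2 h at room temperature. Inhibition of the VDR–peptide interaction is then read as a change in fluorescence polarization.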
TrxR1 inh – qHTS Assay for Inhibitors of Mammalian Selenoprotein Thioredoxin Reductase 1 (TrxR1): qHTS; recombinant rTrxR1, NADPH fluorescence consumption, selenite substrate; Potency, µM (series often up to 114 µM), for the others: at the top dose activity change, negative = inhibition, most hits filed as inhibitors; 390,000 compounds, 1% hits; Thioredoxin reductase 1, cytoplasmic (Rattus norvegicus), O89049; also: % is scaled to controls: 0 for no effect and ±100 for the full control effect; nearly all actives have a fitted effect of over 65% in size
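Rat TrxR1 (90 nM in the dispensed reagent) was pre-reduced with 400 uM NADPH for 5 min at room temperature, then incubated with compound for 15 min. After 400 uM selenite was added, NADPH fluorescence (Ex 340/Em 450 nm) was followed for 8 min.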
* marks the source's active call; other numbers are inactive results; u = inconclusive; x = no result given; [ ] = another dose, or the depositor's remark. Rows were chosen to be rich in hits. Some 1.8% of all compounds tested hit in one or more screens of this group. Calls follow the shape of the dose curve; as a rule, active = well fitted curve in the direction sought with a large enough effect; inconclusive = small, poorly fitted or top-dose-only effect, or another doubt; inactive = no such curve, though single readings can be large; an effect the other way counts as inactive or inconclusive. Potency is read from the fitted curve at half-maximal effect.

SMILES | TrxR1 substrate | Vif-A3G inh | Vif-A3F inh | VDR inhibitor | TrxR1 inh
CC(=O)c1cccc(NC(=S)NC(=O)c2ccccc2)c1 | 0% | -3% | -5% | 3% | 35µM*
C#CCn1c(=O)c2c(nc(/C=C/c3cccc(OC)c3)n2C)n(CCCOP(=O)(O)O)c1=O | x | x | x | -12% | x
O=c1nc(/C=C/c2cccn2-c2ccc([N+](=O)[O-])cc2)cc(C(F)(F)F)[nH]1 | -11%[57.1 µM] | -6% | -7% | -9% | -22%[57.1 µM]
C(=C\c1nc2ccccc2o1)/c1ccc2c(c1)OCO2 | 7% | -6% | x | x | 16%[0.0914 µM]
O=C(CSc1nnc(-c2ccc(Cl)cc2)n1Cc1ccco1)c1cccs1 | -6% | -9% | -1% | -25% | 35µM*
O=C(OCn1ncc(Cl)c(Cl)c1=O)c1ccc(C(F)(F)F)cc1 | -7% | -15% | 2% | 20µM* | 18µM*
COc1cc2nc(N3CCCCC3)nc(NC3CC3)c2cc1OC | 82% | x | x | x | -4%
Cc1ccc(C)c(S(=O)(=O)c2nnn3c2nc(Nc2ccc(F)c(Cl)c2)c2sccc23)c1 | 15% | 0% | 5% | 6% | 36%
COc1ccc2nc(SCC(=O)N3CC(=O)Nc4ccccc43)c(C#N)cc2c1 | -4% | 10µM* | 22µM* | -5% | -9%
O=C(COc1ccccc1C(=O)Nc1ccccc1)Nc1ccccc1-c1ccccc1 | 5% | 0% | x | x | 20%
COc1cccc(C(=O)NC(=S)Nc2ccc(N3CCCC3)cc2)c1 | 7%[57.1 µM] | -7% | -3% | 12% | -37%
O=C(/C=C/c1ccccc1O)c1ccco1 | 8%[57.1 µM] | u | 5% | u | -47%
O=C(O)c1ccc(NC2=C(Cl)C(=O)c3ccccc3C2=O)cc1 | -5% | 3% | -6% | u | 0.5µM*
Cc1cc(/C=C/c2nc3ccccc3s2)ccc1N(C)C | -6% | 4% | x | x | 3%
N#CC1=C(N)SC(N)=C(C#N)C1c1ccc([N+](=O)[O-])cc1 | -1% | -2% | -14% | 79µM* | 50µM*
O=Cc1ccc2[nH]ccc2c1 | 3% | 2% | x | x | 20%
Nc1nc2[nH]cc(CCc3ccc(C(=O)N[C@@H](CCC(=O)O)C(=O)O)cc3)c2c(=O)[nH]1 | 13% | 6% | x | x | 3%
CNc1ncncc1-c1ccccc1C | x | x | x | 71µM* | x
CC(=O)Nc1ccc(-c2nnc(SCC(=O)c3ccc4c(c3)Cc3ccccc3-4)n2C)cc1 | 10% | 0% | 0% | 50µM* | -3%
O=C(Cc1ccc(S(=O)(=O)N2CCOCC2)s1)Nc1cc(C(F)(F)F)ccc1N1CCCC1 | -6%[57.1 µM] | -1% | 3% | 12% | -6%[57.1 µM]
N#CC1=C2SCN(C3CCCCC3)CN2C(=O)CC1c1ccc(Br)cc1 (centres undefined) | -2% | -3% | 3% | 18µM* | -4%
COCCN=C1Sc2nc3c(C)cccc3cc2CN1Cc1ccco1 | 11%[57.1 µM] | -1% | -2% | 89µM* | u
C#CCCCCCCCCCCCc1ccco1 | x | x | x | 35µM* | x
O=C(NCc1ccco1)c1ccc2c(c1)C(=O)c1ccccc1-2 | 4%[57.1 µM] | 2% | -8% | -9% | 20µM*
COc1ccc(C)cc1-n1nnc(-c2nc(-c3ccccc3Cl)no2)c1N | 3% | -1% | 1% | 1% | 32%
SMILES | TrxR1 substrate | Vif-A3G inh | Vif-A3F inh | VDR inhibitor | TrxR1 inh
COc1ccc(NC(=O)c2nc(S(=O)(=O)Cc3cccc(C)c3)ncc2Cl)c(OC)c1 | 2% | 1% | 4% | -23% | 13%
O=C(NCc1ccco1)c1ccc(Cn2c(SCc3ccc(F)cc3)nc3cccnc32)cc1 | 0% | -1% | 0% | -5% | u
CCCCC/C=C/C=C1/C(=O)C=C[C@@H]1C/C=C\CCCC(=O)O | x | x | x | 20µM* | x
COc1ccc(-n2nnnc2S(=O)(=O)Cc2ccc(C(=O)O)cc2)cc1 | 1% | u | 3% | u | 16µM*
CCOC(=O)Nc1ccc(/C=C/c2ccnc3ccccc23)cc1 | 3% | -4% | x | x | 12%[0.0914 µM]
CN(C)c1ccc(/C=C2\C=Cc3ccccc32)cc1 | -5% | -1% | x | x | -15%
CSc1ncc(Cl)c(C(=O)NCc2ccc(C)cc2)n1 | 6% | -1% | 0% | 3% | 16%
Cc1ccc(C(=O)Nc2nc(-c3ccco3)c(-c3ccco3)s2)o1 | -7% | -11% | u | u | 25µM*
CCCC/C=C/[C@H](c1ccccc1)[C@H](CO)Cc1ccccc1 | -1% | -6% | x | 5% | 22%
CN1C/C(=C/c2cccnc2)C(=O)/C(=C/c2cccnc2)C1 | -11% | u | -5% | 45µM* | 10µM*
O=C(C[n+]1cccc(Cl)c1)c1ccc(F)cc1 | 16% | -2% | x | x | -25%
COC(=O)[C@H]1[C@H]2C[C@@H]3c4[nH]c5ccccc5c4CCN3C[C@H]2C[C@@H](OC(=O)c2cc(OC)c(OC)c(OC)c2)[C@@H]1OC | x | x | x | 35µM* | x
CO[C@H]1C[C@@H]2CC[C@@H](C)[C@@](O)(O2)C(=O)C(=O)N2CCCC[C@H]2C(=O)O[C@H]([C@H](C)C[C@@H]2CC[C@@H](O)[C@H](OC)C2)CC(=O)[C@H](C)/C=C(/C)[C@@H](O)[C@@H](OC)C(=O)[C@H](C)C[C@H](C)C=C/C=C\C=C/1C | -8% | -10% | x | -24% | u
O=C(/C=C/c1ccccc1)N(Cc1cccc(Cl)c1)C1CCS(=O)(=O)C1 (centres undefined) | -20%[11.4 µM] | 0% | -29% | 9% | 23%[11.4 µM]
OCC1(CO)COC(C(Cl)(Cl)Cl)OC1 | x | x | x | 4% | x
C=CCn1c(SCC(=O)NCc2ccco2)nnc1-c1ccc2ccccc2n1 | -7% | -15% | 1% | -8% | 79µM*
Cc1ccc(CN(C)C(=O)C2CCC(=O)N(CCc3ccccc3)C2)o1 (centres undefined) | 9% | 5% | -11% | -6% | 40µM*
Cc1cccc(NC(=S)NC(=O)CCc2ccccc2)c1C | 0% | u | 0% | -10% | u
CCSS(=O)(=O)c1cccc2cccnc12 | -3%[57.1 µM] | -13% | -18% | 16µM* | 4%[57.1 µM]
Cc1ccc2c(c1)CCCN2C(=O)c1cnn2c1NC(=C1CC1)C=C2C(F)F | -6% | u | x | x | 4%
Cn1c(-c2ccccc2)c(C(=O)CCl)c2ccccc21 | 1%[57.1 µM] | -27% | -6% | 71µM* | -57%
O=C(CCl)N1c2ccccc2OCC1c1ccccc1 (centres undefined) | 5% | -13% | 2% | -27% | 2.2µM*
Cc1oc(-c2cccs2)nc1CS(=O)CC(=O)NC1CCCCCC1 (centres undefined) | 5%[57.1 µM] | 2% | -3% | u | 5µM*
Cn1c(=O)c2[nH]c(SCCN3CCOCC3)nc2n(C)c1=S | 10%[57.1 µM] | 4% | 1% | 28µM* | 15%[57.1 µM]
